Sfp PPTase inh – blocks B. subtilis Sfp PPTase activity; Biochemical Sfp PPTase activity, qHTS; AID 1490; Potency, µM, for inactives: largest response in the series, negative = inhibition, usual class: inhibitors; 3.5% of 310,000 active; Q9F4F7;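 further: the enzyme is Sfp with the accession as filed and its product quenches rhodamine fluorescence; 0% = enzyme reaction without inhibitor and -100% = no enzyme wells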
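Sfp 15 nM + cpd, 15 min RT; start w/ rhodamine-CoA 5 uM, BHQ-2-YbbR 12.5 uM (final); 50 mM Hepes pH 7.6, 10 mM MgCl2, 0.01% NP-40, 0.01% BSA; read 525/598 nm at 0 and 30 min.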
JMJD2A Tudor inh – blocks the human JMJD2A Tudor domain. O75164. AlphaScreen JMJD2A-Tudor / H3K4me3 peptide binding. 4.4% of 390,000 active. AID 504339. Potency, µM (series often up to 114 µM), without a hit: at the top dose activity change, negative = inhibition, hits mostly inhibitors; further: on the % scale 0 is the no-effect control and ±100 the full control effect; nearly all actives have a fitted effect of over 50% in size
G9a block – inhibitors of human histone lysine methyltransferase G9a | Q96KQ7 | 8.8% of 350,000 active | Potency, µM (doses to about 102 µM), inactives show at the top dose activity, negative = inhibition, actives largely listed as inhibitors | G9a H3K9 monomethylation, AlphaScreen, 2 h | AID 504332; further: on the % scale 0 is the no-effect control and ±100 the full control effect; nearly all actives have a fitted effect of over 75% in size
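Signal arises when biotinylated H3K9 peptide, once monomethylated, bridges streptavidin donor and antibody-captured acceptor beads. Enzyme at 20 nM was preincubated 15 min with test compounds; peptide 500 nM and SAM 20 uM then reacted for 2 h.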
L3MBTL1 inh – L3MBTL1 (human) inhibition; AlphaScreen L3MBTL1–H3K9me1 peptide binding; Q9Y468; 0.66% of 230,000 active; Potency, µM (series often up to 57.1 µM), for the others: at the highest dose activity, negative = inhibition, hits mostly inhibitors; further: on the % scale 0 is the no-effect control and ±100 the full control effect; nearly all actives have a fitted effect of over 60% in size
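L3MBTL1 50 nM + b-AHA-H3(1-15)K9me1 75 nM, 30 min RT; compound added, 30 min RT; streptavidin donor/Ni-chelate acceptor beads 10 ug/mL each final, 30 min RT dark; AlphaScreen read.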
BAZ2B inh – blocks human BAZ2B. Potency, µM (top dose mostly 114 µM), for inactives: at the highest dose activity change, negative = inhibition, hits mostly inhibitors. 4.4% of 360,000 active. AlphaScreen BAZ2B-H3K14Ac peptide displacement. AID 504333. Q9UIF8; further: on the % scale 0 is the no-effect control and ±100 the full control effect; nearly all actives have a fitted effect of over 60% in size
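Multi-concentration screen (max 110 uM) measuring displacement of acetylated histone H3 peptide from BAZ2B by AlphaScreen, using 50 nM protein, 50 nM peptide and 10 ug/mL streptavidin donor plus Ni-chelate acceptor beads.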
HP1b chromo inh – blocks HP1-beta chromodomain binding to methylated histone tails. Potency, µM (highest dose often 114 µM), inactives show top-dose activity change, negative = inhibition, actives largely listed as inhibitors. AlphaScreen HP1-beta / biotin-H3K9me3 peptide binding. 0.56% of 390,000 active. P83916; further: nearly all actives have a fitted effect of over 70% in size
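AlphaScreen: HP1-beta (50 nM) preformed 30 min with biotin-H3(1-18)K9me3 peptide (50 nM) in PBS pH 7.4, 0.01% Tween-20. Compound added for 30 min at RT, then streptavidin donor/nickel chelate acceptor beads (10 ug/mL) for 30 min.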
* hit, by the source's call; u = inconclusive; x = no result given; [ ] = another dose, or the depositor's remark. Shown are actives, neighbours in structure and some others; about 12% of the full set was active somewhere. The call rests on the fitted dose curve; in most records, active means well fitted curve in the direction sought with a large enough effect; inconclusive means small, poorly fitted or top-dose-only effect, or another doubt; inactive means no such curve, though single readings can be large; an effect the other way counts as inactive or inconclusive. Potency means the concentration at half of the fitted maximal effect.

SMILES	Sfp PPTase inh	JMJD2A Tudor inh	G9a block	L3MBTL1 inh	BAZ2B inh	HP1b chromo inh
Cc1nn(-c2ccccc2)c(N)c1N=Nc1cccc(S(=O)(=O)N2CCOCC2)c1	5%	u	u	-6%	28µM*	u
CCOc1ccc(CCNC(=O)c2ccc3c(c2)N(Cc2ccccc2)C(=O)c2ccccc2S3=O)cc1OCC (stereo not given)	x	-35%	-42%[59 µM]	x	-13%	6%
Cc1cccc(CN2CCN(CC(=O)NCCc3ccc(Cl)cc3)C2=O)c1	x	-18%	1%[59 µM]	x	-4%	7%
COc1cc(C2C(=O)N(C3CCCC3)CC(=O)N2Cc2ccco2)ccc1OC(C)C (stereo not given)	-5%	-16%	79µM*	-3%	-32%	-6%
COC(=O)c1ccc(OC(=O)CCN2c3ccccc3Sc3ccccc32)cc1	8%	4%	-8%[59 µM]	-11%	-25%	60%
CCOC(=O)c1c(-c2ccc(C)cc2)csc1NC(=O)CCN1CC(C)OC(C)C1 (stereo not given)	16µM*	8.9µM*	u	-11%	22µM*	35µM*
CCC(CC)C(=O)N1CCc2cc(OC)c(OC)cc2C1COc1ccc2c(C)cc(=O)oc2c1 (stereo not given)	x	-14%	-6%[59 µM]	x	1%	13%
O=C(O)c1ccccc1C(=O)Nc1ccccc1NC(=O)c1ccccc1C(=O)O	x	10%	x	x	x	42%
O=S(=O)(c1ccccc1)c1nc(-c2cccc(Cl)c2)oc1N1CCOCC1	1%	-35%	40µM*	x	u	0%
COc1ccc(N2CCN(C(=O)CS(=O)(=O)c3cccc4nsnc34)CC2)cc1	x	-27%	57%[59 µM]	x	15%	7%[57 µM]
COc1cc(CNC2CCCc3ccccc32)cc(OC)c1OC (stereo not given)	50µM*	10µM*	u	-7%	71µM*	u
Cc1cccc(NC(=O)c2nc[nH]c2C(=O)Nc2cccc(C)c2)c1	18%	-10%	-23%	x	u	31%
CS(=O)(=O)Nc1ccc(-c2nc3ccccc3s2)cc1	x	-13%	u	x	-13%	26%
COc1ccc(/C=N/Nc2cc(N3CCCC3)nc(N3CCCC3)n2)cc1	50µM*	u	22µM*	x	u	-10%
O=C1CN(C(=O)COC(=O)c2cccs2)c2ccccc2N1	x	-12%	1%[2.33 µM]	0%	2%	30%
Cc1c(Cl)cccc1NC(=O)Nc1c(C)n(C)n(-c2ccccc2)c1=O	12%	-2%	79µM*	x	-1%	38%
Cn1c(COc2ccc(Br)cc2)nnc1SC1CCc2ccccc2C1=O (stereo not given)	50µM*	u	u	-10%	u	14%
COc1ccc2cc1Oc1ccc(cc1)CC1c3cc(c(OC)cc3CCN1C)Oc1c(OC)c(OC)c(OC)c3c1C(C2)N(C)CC3 (stereo not given)	-17%	x	x	x	x	x
Cc1nnc(SCC(=O)Nc2ccc(Br)cn2)[nH]c1=O	-15%	-19%	50µM*	3%	5%	56%
CC(=O)c1ccc(N2CCN(C(=O)NCc3noc4ccc(C)cc34)CC2)cc1	x	-21%	0%[59 µM]	x	-33%	1%
C=CCC1C=CC(Oc2ccc(F)cc2C)C(CO)O1 (stereo not given)	9%	x	x	x	x	x
CC(C)n1c(S(=O)(=O)O)nc2ccccc21	-2%	-3%	45µM*	7%	-18%	35%
C=C1C[C@@]23CC4C5[C@@]6(C)C[C@H](O)C[C@@]57C2[C@H](O)[C@@H]1[C@H](O)[C@H]3[C@H]7N4C6	26%	x	x	x	x	x
Cc1ccc(NC(=O)CN2C(=O)CSc3ccc(S(=O)(=O)N(C)C)cc32)c(C)c1	x	-15%	4%[59 µM]	x	-8%	16%
O=S(=O)(CCN1CCN(C(c2ccccc2)c2ccccc2)CC1)C(F)(F)F	6%	-16%	3.5µM*	5%	x	-10%
SMILES	Sfp PPTase inh	JMJD2A Tudor inh	G9a block	L3MBTL1 inh	BAZ2B inh	HP1b chromo inh
COC(=O)c1ccc(-c2nc(O)c3cnccn23)cc1	-1%	-8%	u	11%	-10%	25%
CCN(CC)c1ccc(NC(=O)COc2ccc(-n3cnnn3)cc2)cc1	x	50µM*	x	-15%	x	u
CC(C)COc1ccc(C(=O)Nc2cc(-c3ccccc3)no2)cc1	x	-2%	2%[59 µM]	x	-10%	28%
Cc1ccc(NC(=O)C(C)SCc2nc3sc(C)c(C)c3c(=O)[nH]2)nc1 (stereo not given)	x	-13%	14µM*	8%	3%	28%
O=C(c1cc(=O)[nH]c2ccccc12)N(Cc1nnc(-c2ccccc2Cl)o1)C1CC1	x	-7%	50µM*	-3%	8%	43%
CC(C)c1ccccc1OCC(=O)Nc1cc(S(=O)(=O)N2CCOCC2)ccc1N1CCCC1	x	u	28µM*	-13%	-9%	-26%
CCN(CC)C1=CC(=[N+]2CCCC2)CC(C)(C)C1	3%	1%	40µM*	-16%	-1%	2%
Cc1cc(C)c(NC(=O)/C(=C/c2ccco2)c2ccccc2)c(C)c1	35µM*	-33%	45µM*	x	-36%	-3%
Cc1c(C(=O)N(Cc2ccc(N(C)C)cc2)CC2CCCO2)oc2ccc(Br)cc12 (stereo not given)	x	13µM*	13µM*	x	10µM*	u
CCCC(=O)N(c1ccc2oc(=O)sc2c1)S(=O)(=O)c1ccccc1	14µM*	-7%	-32%[12.7 µM]	-14%	-2%	27%
CCOC(=O)c1c(NC(=O)CSc2ncn[nH]2)sc(C)c1C	-25%	-24%	45µM*	-10%	-12%	-17%
COc1ccccc1Nc1nc(NCC(C)C)nc(N)c1[N+](=O)[O-]	-11%	u	u	-8%	u	7%
O=C1C=CC(=O)N1c1ccccn1	x	89µM*	x	x	x	u
C(=N\N1CCN(Cc2ccccc2)CC1)/c1ccc(-c2ccccc2)cc1	6%	-22%	-8%	-3%[11.4 µM]	-12%	20%
CCn1cc(C(=O)NCc2ccco2)c(=O)c2cc(F)c(N3CCN(C(=O)c4ccco4)CC3)cc21	u	-30%	14µM*	26%[11.4 µM]	56µM*	24%
Fc1ccc(CNc2nc3ccc(Cl)cc3n3nnnc23)cc1	x	-12%	4%[59 µM]	x	-1%	6%
O=C(COc1ccccc1Cl)N(Cc1ccco1)Cc1ccco1	x	-32%	-28%[59 µM]	x	-22%	22%

Screens from PubChem.
